Data: ChEMBL document CHEMBL1157539, “Thousands of chemical starting points for antimalarial lead identification” (Nature, 2010)

The compounds below were run on Plasmodium falciparum (assay: GSK_TCMDC: Inhibition of Plasmodium falciparum 3D7 in whole red blood cells, using parasite LDH activity as an index of growth. Test compounds present at 2uM).
Type: functional

Row | Structure (SMILES) | Inhibition [%]
1 | Fc1cc(Cl)ccc1Nc1ccnc2cc(-c3ccc(CNCCN4CCOCC4)o3)ccc12 | 100
2 | COc1ccc2nccc([C@@H](O)CN3CCC(NCc4nc5c(cc4Cl)OCC(=O)N5)C(F)C3)c2c1.Cl (stereo not given in full) | 84
3 | O=C(Nc1cc(C(F)(F)F)ccc1N1CCOCC1)C(Cl)(Cl)Cl | 100
4 | CCc1ccc2c(c1O)CCN(C)C2Cc1ccccc1Cl.Cl (stereo not given) | 99
5 | O=C(O)C(F)(F)F.O=S(=O)(NCCN1CCCC1)c1ccc(-c2ccc(CNCc3ccc(F)cc3)cc2)s1 | 100
6 | CC(CC(=O)NCC1(c2ccc(F)cc2Cl)CCOCC1)C(=O)c1ccc(Cl)cc1 (stereo not given) | 99
7 | CCc1c(C)c(C#N)c2nc3ccccc3n2c1NCc1ccco1 | 99
8 | Br.N=c1sc2ccccc2n1CC(O)c1ccc(Cl)c(Cl)c1 (stereo not given) | 99
9 | COc1ccc(-c2cnc3ccc(NCc4ccc(S(N)(=O)=O)cc4)nn23)cn1 | 98
10 | CN1CCN(c2ccnc3ccc(NC(=O)Cc4cccc(Cl)c4Cl)cc23)CC1 | 100
11 | Cc1ccccc1C1CCN(C2CCC(NC(=O)/C=C/c3ccc(C#N)cc3)CC2)CC1 (stereo not given) | 87
12 | Nc1nc(N)c2c(ccc3c2ccn3CCCF)n1 | 94
13 | CC(C)(Oc1c(C2CCN(CCCCNC(=O)c3ccc(-c4ccc(Cl)cc4)cc3)CC2)ccc2c1CCCC2)C(N)=O | 93
14 | CCN(CC)CCn1c2ccccc2c2ccc(C(=O)Nc3ccc4sc(C)nc4c3)cc21.Cl | 84
15 | Cc1nnc(NC(=O)c2cn(-c3ccccc3)nc2-c2ccccc2C)o1 | 93
